From PubChem BioAssay AID1823 (The Scripps Research Institute Molecular Screening Center, 2009)
Hit rate of the full screen: of about 16,000 compounds, about 70 (0.4%) were called active. This is one part of a sample in which actives are shown more often than they occur. Cut-off read from the data, not from the text of the source: active = inhibition above about 75%; inactive = the rest.

Test: quenches luminol chemiluminescence in Nox1 counter-screen (AID 1823)
Conditions: HRP/luminol/H2O2 chemiluminescence counterscreen; at 6.7 µM; stronger effect = higher value
With `CC(C)CC(F)Cc1cnc(=O)[nH]c1` (centres undefined) the inhibition was -1.51% (inactive).
In the case of `COc1ccc(OC(=O)/C=C/c2sc3ccccc3c2C)cc1`, the inhibition is reported as -0.97% (inactive).
For `O=C(NCCO)NCCSc1ccc(F)cc1`, the inhibition was -2.48% (inactive).
With `CCCCCCCCCCCCCC#CC(O)C(N)CO` (centres undefined) the inhibition was 2.24% (inactive).
With `Cc1ccc(SCC(=O)Nc2ccc(F)cc2F)cc1` the inhibition was -8.4% (inactive).
With `COC(=O)c1c(C(=O)OC)c2n(c1C)CCS2` the inhibition was -2.55% (inactive).
With `CSc1n[nH]c(=O)n1-c1cccc(C(F)(F)F)c1` the inhibition was 1.69% (inactive).
For `Cn1cc(Br)c(-c2cccc(NC(=O)c3ccccc3Cl)c2)n1`, the inhibition was -4.85% (inactive).
For `COC(=O)c1sccc1NC(=S)Nc1ccc(C)cc1`, the inhibition was -25.1% (inactive).
In the case of `CC1=NCCNC(C)=C1N1CCOCC1`, the inhibition is reported as -0.98% (inactive).
For `CCCCCCCN=C(C)c1ccccc1O`, the inhibition was -3.37% (inactive).
With `O=C(Nc1ccc(C(F)(F)F)cn1)c1ccc(Oc2cc(Cl)cc(Cl)c2)o1` the inhibition was 0.64% (inactive).
With `O=C(Nc1ccccc1N1CCOCC1)C1CCN(c2nccc(C(F)(F)F)n2)CC1` the inhibition was -1.03% (inactive).
For `Cc1cc(/C(N)=N/OC(=O)c2cccs2)c(-c2ccccc2)o1`, the inhibition was -4.79% (inactive).
In the case of `Cc1c(N/N=C(\C#N)c2nc3ccccc3[nH]2)c(=O)n(-c2ccccc2)n1C`, the inhibition is reported as 7.97% (inactive).
For `CC(C)S(=O)(=O)/C(C#N)=C/NN1CCOCC1`, the inhibition was 41% (inactive).
In the case of `Nc1nc(C23CC4CC(CC(C4)C2)C3)cs1`, the inhibition is reported as -1.09% (inactive).
For `O=C(Nc1ccc(I)cc1Cl)C(=S)NCc1cccs1`, the inhibition was -1.16% (inactive).
With `COc1ccc(CCNC(=O)c2ccccc2-c2ccccc2C(=O)O)cc1OC` the inhibition was -7.76% (inactive).
With `CCOC(=O)c1cc(CC)sc1NC(=O)c1cccc(C(F)(F)F)c1` the inhibition was -4.21% (inactive).
With `CC(=O)Nc1ccc(NC(=O)c2cc(C)ccc2[N+](=O)[O-])c(C)c1` the inhibition was 0.85% (inactive).
With `Cn1c(=O)c(C#N)cn(-c2ccccc2)c1=O` the inhibition was -4.85% (inactive).
In the case of `Cn1cc(C(=O)c2ccc(Cl)cc2)cc1/C=C(\C#N)S(=O)(=O)c1ccc(C(F)(F)F)cn1`, the inhibition is reported as 2.9% (inactive).
In the case of `O=C(CCSc1nc2ccccc2o1)N1CCc2cc([N+](=O)[O-])ccc21`, the inhibition is reported as -3.32% (inactive).
In the case of `Cc1cc(C)nc(NC(=S)c2ccc(NC(=O)/C=C/C(=O)O)cc2)n1`, the inhibition is reported as -2.67% (inactive).
In the case of `Cc1c(C)c(C)c(CSC(=N)CC#N)c(C)c1C`, the inhibition is reported as -1.01% (inactive).
For `CC(=O)N1c2ccccc2C=Cc2ccccc21`, the inhibition was 2.77% (inactive).
For `CSc1nnc(SC)n1CCNC(=O)Nc1cccc(Cl)c1`, the inhibition was 3.79% (inactive).
With `Cc1ccc(S(=O)(=O)NNC(=O)c2ccccc2N)cc1` the inhibition was 37.9% (inactive).
In the case of `N#CCSc1ccc2ccccc2c1`, the inhibition is reported as -1.43% (inactive).
With `Cc1nc(C(F)(F)F)ccc1C(=O)NC1CCCc2ccccc21` (centres undefined) the inhibition was 3.59% (inactive).
In the case of `CC(=O)Nc1ccc(S(=O)(=O)NNc2c(Cl)cncc2Cl)cc1Cl`, the inhibition is reported as 10.2% (inactive).
For `Cc1oc(-c2ccc(Cl)cc2)cc1C(=O)N1CCOCC1`, the inhibition was -4.96% (inactive).
In the case of `COC(=O)CCN1CCc2cc(N=Nc3ccc(C(F)(F)F)cc3)ccc21`, the inhibition is reported as 17.7% (inactive).
In the case of `COc1cccc(NC(=S)NNC(=S)NC2CC3CCC2C3)c1` (centres undefined), the inhibition is reported as 5.57% (inactive).
In the case of `O=C(Nc1ccc2c(c1)OCCO2)c1cnccn1`, the inhibition is reported as 1.1% (inactive).
For `CCOC(=O)Cn1cc(Cl)ccc1=O`, the inhibition was -6.12% (inactive).
With `O=C(CSC(=S)N1CCCCC1)c1c(F)cccc1F` the inhibition was 26.8% (inactive).
For `COCCCN/C(SCc1c(F)cccc1Cl)=C(\C#N)C(N)=O`, the inhibition was 1.37% (inactive).
For `O=C(CSc1ccc(Cl)cc1)NCCSCc1ccco1`, the inhibition was -0.61% (inactive).
For `CC(C)[C@H]1COC(c2cccc(C3=N[C@@H](C(C)C)CO3)n2)=N1`, the inhibition was -2.9% (inactive).
With `CC(C)n1c(SCC(=O)c2cccc([N+](=O)[O-])c2)nc2cc(C(F)(F)F)ccc21` the inhibition was 2.2% (inactive).
In the case of `CSC(C)C(=O)/C=C/N(C)C` (centres undefined), the inhibition is reported as -4.32% (inactive).
In the case of `N#CNC(N)=Nc1cc(Cl)ccc1Cl`, the inhibition is reported as -0.88% (inactive).
In the case of `CNC(=O)NNC(=O)Cn1nnc(N2CCCCC2)n1`, the inhibition is reported as 14.1% (inactive).
For `CCOC(=O)c1cc(C)n(-c2cccc([N+](=O)[O-])c2)c1-c1ccccc1`, the inhibition was 1.22% (inactive).
For `CCOC(=O)c1c(NC(=S)NC)sc2c1CCCC2`, the inhibition was 97.7% (active).
With `O=C(NNc1ccccc1C(F)(F)F)NS(=O)(=O)c1ccc(Cl)cc1` the inhibition was -2.61% (inactive).
For `CCOC(=O)c1c(C)nn(-c2ncccc2NC(=O)Nc2cccc(Cl)c2Cl)c1C`, the inhibition was -3.12% (inactive).
In the case of `N#CCCSc1sc(=S)sc1SCCC#N`, the inhibition is reported as 3.43% (inactive).
In the case of `Cc1ccccc1NC(=O)NCc1ccco1`, the inhibition is reported as -0.91% (inactive).
With `COc1cc(OC)nc(S(C)(=O)=O)n1` the inhibition was -4.97% (inactive).
For `O=S(=O)(c1ccccc1)c1cc(C(F)(F)F)cc(C(F)(F)F)c1`, the inhibition was -1.49% (inactive).
For `COc1ccc(/C(C)=N/Nc2c([N+](=O)[O-])cc(C(F)(F)F)cc2[N+](=O)[O-])cc1CC#N`, the inhibition was -5.96% (inactive).
With `O=C(Nc1ccccc1C(=O)NCc1c(F)cccc1Cl)c1ccccc1Cl` the inhibition was 4.86% (inactive).
With `c1ccc(-c2nsc(N3CCNCC3)n2)cc1` the inhibition was -5% (inactive).
In the case of `CCOC(=O)C(O)(NC(=O)Nc1ccccc1)C(F)(F)F` (centres undefined), the inhibition is reported as -5.95% (inactive).
For `CSc1sc(C(N)=O)cc1C#N`, the inhibition was -6.88% (inactive).
With `O=C1c2ccccc2C(=O)N1CCCN1CCN(Cc2c(F)cccc2Cl)CC1` the inhibition was -3.51% (inactive).
With `O=C(Cn1nnc2ccccc21)NCCSCc1ccco1` the inhibition was -2.68% (inactive).
In the case of `Cc1nc(C(F)(F)F)ccc1NC(=O)/C=C\C(=O)O`, the inhibition is reported as 1.91% (inactive).
With `COc1cccc2c1c(NS(=O)(=O)c1cn(C)cn1)nn2C` the inhibition was -21.4% (inactive).
In the case of `N#C/C(=C\C=C\c1ccccc1)c1nc2ccccc2[nH]1`, the inhibition is reported as 2.56% (inactive).
In the case of `Cc1[nH]c2ccccc2c1Sc1ccc(Cl)cc1`, the inhibition is reported as -11.5% (inactive).
For `CC(C)NC(=O)NNc1c(Cl)cncc1Cl`, the inhibition was -1.24% (inactive).
For `COc1ccccc1NC(=O)c1ccc(C#Cc2ccccc2)o1`, the inhibition was 0.37% (inactive).
In the case of `C/C(=N\O)C(C)(C)Nc1ccc(C(C)(C)C)cc1`, the inhibition is reported as -0.65% (inactive).
For `NS(=O)(=O)c1cccc(NC(=O)c2ccccc2)c1`, the inhibition was -5.88% (inactive).
With `CCc1ccc(S(=O)(=O)Nc2ccc(C)c(NS(C)(=O)=O)c2)cc1` the inhibition was 6.77% (inactive).
In the case of `O=C(Nc1ccccc1)Nc1nc2ccccc2s1`, the inhibition is reported as -7.1% (inactive).
With `O=C(NCc1cccnc1)c1cnc2ccccc2n1` the inhibition was -0.07% (inactive).
With `O=C(NNC(=S)Nc1ccccc1Cl)c1ccc(OC(F)(F)F)cc1` the inhibition was 2.9% (inactive).
In the case of `COc1ccc(Cc2nc(C(C)(C)C)cs2)cc1`, the inhibition is reported as -2.22% (inactive).
With `COC(=O)c1cc(S(=O)(=O)NCc2csc(-c3cccs3)n2)oc1C` the inhibition was 2.46% (inactive).
With `CC(C)(C)NC(=O)[C@@H]1C[C@@H]2CCCC[C@@H]2CN1C(=O)c1ccno1` the inhibition was -0.12% (inactive).
With `CSc1cccc(NC(=O)C(=O)NCCc2ccccn2)c1` the inhibition was 3.62% (inactive).
For `CC1=NOC(=O)/C1=C\c1ccccc1`, the inhibition was 3.43% (inactive).
With `Cc1cc(C2=CSC3=NCCN23)ccc1Cl` the inhibition was 36.3% (inactive).
With `CO/N=C(/C)c1ccc2c(c1)CCO2` the inhibition was -0.06% (inactive).
For `Cc1nc(-c2ccc(NC(=O)COCC(=O)O)cc2)cs1`, the inhibition was 21.6% (inactive).
In the case of `COc1ccc2c(OC(C)=O)coc2c1`, the inhibition is reported as -1.52% (inactive).
With `CC(C)S(=O)(=O)/C(C#N)=C/c1ccccc1OC(F)(F)F` the inhibition was -0.54% (inactive).
For `O=C(c1cc(-c2cccs2)on1)N1CCCCC1`, the inhibition was 3.17% (inactive).
In the case of `O=[N+]([O-])c1ccc(-c2ccc(I)cc2)cc1`, the inhibition is reported as -6.68% (inactive).
With `CCOC(=O)O/N=C(\N)c1ccc(Cl)cc1` the inhibition was -3.37% (inactive).
For `O=C(NNC(=S)Nc1ccc(S(=O)(=O)N2CCCCC2)cc1)c1ccncc1`, the inhibition was 12.6% (inactive).
For `O=c1c2cc(-c3ccccc3)sc2nc2n1N=C(c1cccs1)CS2`, the inhibition was -0.02% (inactive).
For `COC(=O)C(C#N)c1ccc(C(F)(F)F)cc1[N+](=O)[O-]` (centres undefined), the inhibition was 4.34% (inactive).
For `CCc1cccc(C)c1N(C(C)=O)C1=NCCC(=O)S1`, the inhibition was -4.86% (inactive).
In the case of `COC(=O)c1cnc(N2CCCN(C(=O)C3COc4ccccc4O3)CC2)nc1C(F)(F)F` (centres undefined), the inhibition is reported as 1.21% (inactive).
In the case of `CC(C)c1ccc(N2C(=O)/C(=C\c3ccc(-c4ccc([N+](=O)[O-])cc4)o3)SC2=S)cc1`, the inhibition is reported as 2.47% (inactive).
For `N#CC(C#N)=CNc1c(F)cccc1Cl`, the inhibition was -4.02% (inactive).
With `CCOC(=O)c1c(NC(=S)Nc2ccccc2)sc2c1CCN(C)C2` the inhibition was 0.9% (inactive).
With `O=[N+]([O-])c1ccc(C2CC2(Br)Br)cc1` (centres undefined) the inhibition was 0.05% (inactive).
With `CC(C)(C)NC(=O)N/N=C/c1[nH]ncc1Br` the inhibition was -2.94% (inactive).
For `CC1CN(c2ccc(NC(=S)NCc3cccs3)cc2)CC(C)O1` (centres undefined), the inhibition was -35.2% (inactive).
For `N/C(=N\OC(=O)c1cccc(Cl)c1)c1ccc2nonc2c1`, the inhibition was -0.67% (inactive).
For `COCn1nnc2ccccc21`, the inhibition was 0.3% (inactive).
In the case of `O=C(CSc1nc2ccccc2o1)N1CCC(n2cccc2)CC1`, the inhibition is reported as 10% (inactive).
For `Cc1nn(C)c(C)c1Sc1nccc(-c2cccnc2)n1`, the inhibition was -8.26% (inactive).
With `COc1cc(CC/C(C)=N/O)ccc1O` the inhibition was 2.62% (inactive).
For `O=C(O)CC1(CC(=O)Nc2ccc(N3CCCCC3)cc2)CCCCC1`, the inhibition was -6.38% (inactive).
In the case of `O=C(O)CSC(SCC(=O)O)c1ccc2c(c1)OCO2`, the inhibition is reported as 0.02% (inactive).
For `O=C(O)C1CC2CC1CCC2O` (centres undefined), the inhibition was -5.03% (inactive).
